Consider 59 compounds from PubChem BioAssay AID1259397 (Fisher Drug Discovery Resource Center, 2018).

Each structure is given as a SMILES string. Where “and” joins values, the source holds several entries; their conditions need not be identical. Equal entries are not always repeated. Screen size: about 130,000 compounds; about 230 (0.18%) were called active. Many of the other results were omitted from the sample, so actives are more common in it than they were. A number with no mark means an inactive call.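 The calls were made as follows: active = inhibition of cGAS enzyme activity at or above 60%; inactive = the rest.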

Cyclic GMP-AMP synthase (Mus musculus), sequence (Q8C6L5 whole entry, looked up): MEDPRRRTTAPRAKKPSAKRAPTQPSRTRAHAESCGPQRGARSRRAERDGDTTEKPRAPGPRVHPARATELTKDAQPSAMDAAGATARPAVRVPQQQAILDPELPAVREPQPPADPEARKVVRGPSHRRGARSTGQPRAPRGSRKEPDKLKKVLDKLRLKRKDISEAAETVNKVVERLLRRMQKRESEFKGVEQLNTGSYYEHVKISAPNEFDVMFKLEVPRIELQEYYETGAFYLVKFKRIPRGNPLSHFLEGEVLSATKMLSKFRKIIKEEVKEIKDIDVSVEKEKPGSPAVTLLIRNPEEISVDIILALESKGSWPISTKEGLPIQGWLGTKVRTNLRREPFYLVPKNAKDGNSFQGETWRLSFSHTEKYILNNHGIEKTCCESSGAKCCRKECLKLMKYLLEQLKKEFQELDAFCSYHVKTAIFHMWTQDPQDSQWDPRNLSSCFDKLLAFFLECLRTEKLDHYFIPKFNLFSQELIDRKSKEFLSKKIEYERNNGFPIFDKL

This assay addresses Cyclic GMP-AMP synthase (Mus musculus) (UniProt Q8C6L5). In words: inhibitors of Mus musculus cyclic GMP-AMP synthase, initial high-throughput assay, cell-free, RapidFire MS (AID 1259397).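 Also: enzyme stimulated by 45 bp dsDNA with ATP and GTP substrates; cGAMP share of summed cGAMP plus half ATP and half GTP signals.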 To be noted: recombinant mouse cGAS, cGAMP by RapidFire MS; at 12.5 µM; active compounds read high.
One may read the inhibition as the relative decrease from the control value, in per cent. For `CC1=C(C(=O)N2CCC(N3CCC(C(=O)NCC4CCCO4)CC3)CC2)OCCO1` (centres undefined), the inhibition is -2.1%.

For `Cc1ncc(-c2c(-c3ccccc3)ncn2Cc2csc(N)n2)[nH]1`, the inhibition is -18.8%.

Regarding `Cc1ccc(NC(=O)Cc2nc(-c3ccc4c(c3)CCO4)cs2)c(C)c1`, the inhibition was 4.73%.

Regarding `COc1ccc(-c2csc(=Nc3cc(OC)cc(OC)c3)n2NC(=O)C(C)Oc2ccc(Cl)cc2C)cc1` (centres undefined), the inhibition was 1.02%.

For `OCC1(Cc2ccccc2Cl)CCN(C2CCN(c3ccccc3)CC2)CC1`, the inhibition is -7.34%.

As to `CC1CN(Cc2ccccc2F)CCO1` (centres undefined), the inhibition is -0.301%.

`Cc1cc2nc(N(CCN3CCOCC3)C(=O)C3COc4ccccc4O3)sc2cc1C` (centres undefined): the inhibition was -7.12%.

For `CC(=O)NN=C1CCCc2c(C)cc(C)cc21`, the inhibition is 23.5%.

Take `Cc1nc2c(c(NCc3csc(-c4cnccn4)n3)n1)CCN(C)CC2`: the inhibition is -14.9%.

As to `COC(=O)c1ccc(-c2nc(CN3CCN(C(=O)c4cccc(OC)c4)CC3)c(C)o2)cc1`, the inhibition was -3.22%.

For the compound `Cc1c(C(=O)NCc2cccs2)sc(=O)n1Cc1ccccc1C(F)(F)F`, the inhibition was -4.53%.

Take `Cc1cccc[n+]1CC(=O)C12CC3CC(CC(C3)C1)C2`: the inhibition was -6.75%.

`O=C1NC(=S)SC1=Cc1ccccc1F`: the inhibition was 62.6% (active).

`COc1cc(NC(=O)[C@@H](C)N2Cc3ccc(NCC(C)C)nc3C2=O)cc(OC)c1`: the inhibition is 7.27%.

As to `Cc1ccc(C(=O)NCC(NC(=O)c2ccc(C)nc2)C(C)C)cn1` (centres undefined), the inhibition is 3.43%.

As to `COCCCn1c(C)c(C)n2c3c(=O)n(CC(C)C)c(=O)n(C)c3nc12`, the inhibition was -5.91%.

Take `Cc1ccsc1C(CNC(=O)c1cnn2ccn(C)c12)N(C)C` (centres undefined): the inhibition was -20.4%.

In the case of `CC(C)Cc1ccc(C(=O)c2cccs2)cc1`, the inhibition is 2.67%.

As for `Cc1[nH]n(-c2nc(O)c(C)c(=O)[nH]2)c(=O)c1CCO`, the inhibition is -3.37%.

With `Cc1ccc(OCc2nc(C(=O)NC3CC(C)(C)NC(C)(C)C3)cs2)cc1`, the inhibition was -17.3%.

For `CCNC(=O)C1(C)CCN(Cc2ccc(C(=O)OCC)o2)C1` (centres undefined), the inhibition was -5.82%.

Consider `CC(CCS(C)=O)NC(=O)Nc1ncc(-c2ccccc2)s1` (centres undefined), for which the inhibition was -2.71%.

As to `C=CCNC(=O)c1cccnc1-c1ccc(OC)c2ncccc12`, the inhibition was -6.67%.

For the compound `CC(C)(C)CN(CCO)Cc1ncc(C(C)(C)C)o1`, the inhibition is -4.58%.

With `O=[N+]([O-])c1cc(S(=O)(=O)C(F)(F)F)ccc1N1CCCC1`, the inhibition was -9.38%.

With `CC(N)=C(C#N)C(=O)COC(=O)c1ccc([N+](=O)[O-])o1`, the inhibition is -1.77%.

With `Cn1c(=O)c2c(nc(CN3CCCCC3)n2Cc2cccc3ccccc23)n(C)c1=O`, the inhibition is -3.06%.

With `COCCn1c(-c2cc(OC)ccc2OC)csc1=Nc1ccc(OC)cc1`, the inhibition is -17.5%.

Regarding `CCC1(C)Cc2ccccc2-c2nc3[nH][nH]c(=S)n3c(=O)c21` (centres undefined), the inhibition was 15%.

`CN1CCN2CCN(C(=O)c3cccc(N4CCNC4=O)c3)CC2C1=O` (centres undefined): the inhibition is -13.8%.

Regarding `CCN(CCn1cccn1)C(=O)CC1C(=O)NCCN1C1Cc2ccccc2C1` (centres undefined), the inhibition was 3.93% and -3.95%.

On to `COc1ccc(NC(C)=O)cc1S(=O)(=O)Oc1ccc2c(c1)CCC2`, for which the inhibition was -14.7%.

Turning to `Cc1[nH]n2c(=O)c3c(nc2c1-c1cccc2ccccc12)CCCC3`, the inhibition is 1.14%.

Turning to `CC(C)C(NC(=O)c1ccco1)C(=O)N1CC(C)(C)C1(C)C` (centres undefined), the inhibition was -1.92%.

For the compound `Cc1ccc(NC(=O)C(C)N2CCCC(C(F)(F)F)C2)cc1` (centres undefined), the inhibition was -5.21%.

Take `CC(N)=C(C#N)C(=O)COC(=O)C12CC3CC(CC(Br)(C3)C1)C2`: the inhibition was -14%.

As for `O=C(CCc1nc2ccccc2s1)NC1CCN(Cc2ccccc2)C1` (centres undefined), the inhibition is -1.33%.

Consider `Cc1cc(C)c(S(=O)(=O)Nc2ccc(-c3cn4ccc(C)nc4n3)cc2)c(C)c1`, for which the inhibition is -25.3%.

In the case of `NC(=O)c1cc(NC(=O)N2CCCCCC2c2ccco2)ccc1F` (centres undefined), the inhibition was -5.95%.

Turning to `O=C(NCC1(c2ccc(F)cc2)CCCC1)C1CCN(C(=O)C2CC2)CC1`, the inhibition was 0.199%.

For `Cc1ccc(C(=O)Nc2ccc(C(=O)NCC(N)=O)cc2)cc1Cl`, the inhibition is -5.23%.

In the case of `CN1C(=O)Cc2cc(-c3csc(CCN4CCCCC4)n3)ccc21`, the inhibition was -45.7%.

On to `COc1ccccc1/C=C/C=C1\N=C(c2ccc(C(C)(C)C)cc2)OC1=O`, for which the inhibition was -5.55%.

In the case of `CN1CCN(c2ccc(NC(=O)c3cccs3)c(C(F)(F)F)c2)CC1`, the inhibition was -17.2%.

`CCCCN(CCCC)C(=O)c1[nH]c(C)c(C(C)=O)c1C`: the inhibition was -6.21%.

`O=C(NCCc1ccccc1)C1=COC2=NC(=O)N(Cc3ccccc3C(F)(F)F)CCN12`: the inhibition was -9.37%.

For `C=CC[C@H]1CC(C)=C[C@H](CC=C)N1C(=O)c1cnc2cccc(C)n2c1=O`, the inhibition is -2.04%.

With `CC(=O)N(C)c1ccc(NC(=O)CNCCc2cccs2)cc1`, the inhibition was -11.1%.

Take `COc1ccccc1OCCCOc1ccc(Cl)cc1Cl`: the inhibition is -12.4%.

As to `COc1ccc(C2=CCN(C(=O)c3csc(NC(C)=O)n3)CC2)cc1`, the inhibition is -5.03%.

With `N#Cc1cccc(CN2CCN3C(C(=O)NCCCc4ccccc4)=COC3=NC2=O)c1`, the inhibition was -8.68%.

In the case of `COC(=O)Cn1nc([N+](=O)[O-])n(CC(=O)OC)c1=O`, the inhibition was -9.81%.

Take `CCN(Cc1ccncc1)C(=O)C1CCC(=O)N(Cc2ccccn2)C1` (centres undefined): the inhibition was -3.05%.

`O=S(=O)(c1ccc(Oc2nc(C(F)(F)F)nc3ccccc23)cc1)N1CCOCC1`: the inhibition was -25.2%.

Take `CC1C(=O)SC2(CCCCC2)N1c1ccc(Cl)cc1` (centres undefined): the inhibition is -10.1%.

For `CCOc1ccc2c(c1)C(C)CC(C)(C)N2C(=O)C1CCN(C(=O)C2CC2)CC1` (centres undefined), the inhibition was -7.85%.

Take `CCC(c1nnc(SC(C)C(N)=O)n1Cc1ccccc1)N(C)C` (centres undefined): the inhibition is -4.22%.

As for `Cc1ccc(C)c(CNc2cccc(C(=O)N3CCC(O)CC3)c2)c1`, the inhibition was -8.84%.

`Cc1ccccc1NC(=O)Cn1cc(S(=O)(=O)c2ccc(F)cc2)c(=O)c2cc3c(cc21)OCO3`: the inhibition was -8.2%.
